# From PubChem
# An excerpt weighted towards active compounds, which were near 6.7% of everything screened.
# Pf Dd2 growth: inhibitors of Plasmodium falciparum Dd2 growth; P. falciparum Dd2 growth, SYBR Green, 72 h; active compounds read low; activity change, % at 10 µM; hit rate 2.3% among 94,000; AID 1159554; in the data active means activity change below about -80%; inconclusive means no clear call, values can overlap the other calls
# T cruzi growth-1: inhibitors of T. cruzi proliferation. T. cruzi beta-gal in NIH3T3, GalScreen luminescence, 90 h. hit rate 5.9% among 77,000. AID 624255. inhibition, % at 8.34 µM;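 active means mean inhibition above about 93%, with at least 55% of replicates each passing it, limit read from the data, passing the limit was not always enough; inconclusive means only one of those two conditions holds; inactive means neither condition holds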
# C diff growth: C. difficile growth inhibition | growth activity, negative = inhibition, % at 16 µg/mL (by protocol) | AID 1259249 | Clostridium difficile clinical isolate growth, OD600, 24 h; active compounds read low | hit rate 0.25% among 86,000;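 active means mean growth activity at or below -80% and every replicate also at or below -80%; inconclusive means mean at or below -80% but some replicate above -80%; inactive means mean growth activity above -80%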;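 further: 0% = DMSO wells and -100% = levofloxacin 16 µg/mL wells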
# T cruzi growth-2: Trypanosoma cruzi proliferation inhibition; shares compounds with T cruzi growth-1; T. cruzi beta-gal in NIH3T3, GalScreen luminescence, 90 h; inhibition, % at 8.35 µM; hit rate 72% among 5,600; AID 651739;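 active means mean replicate inhibition above about 95% and at least 55% of replicates individually reaching it, limit read from the data; inconclusive means only one of the two criteria is met; inactive means neither criterion is met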
# T cruzi growth-3: inhibitors of T. cruzi proliferation | shares compounds with T cruzi growth-1 | T. cruzi beta-gal in NIH3T3, GalScreen luminescence, 90 h | inhibition, % at 2.09 µM | hit rate 21% among 5,600 | AID 651740;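 active means mean inhibition above about 95%, with at least 55% of replicates also reaching it, limit read from the data; inconclusive means meets just one of the two conditions; inactive means meets neither condition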;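 further: plate controls were neutral control median for no effect and positive control median for full effect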
# 3T3 cytotox: cytotoxicity in mouse NIH/3T3 fibroblasts; shares compounds with T cruzi growth-1; NIH/3T3 viability, CellTiter-Glo ATP luminescence, 90 h; cytotoxicity (signal decrease), % at 8.35 µM; hit rate 14% among 5,600; AID 651742;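 active means mean signal decrease across replicates above about 35% based on untreated-well scatter, with enough replicates individually passing, limit read from the data; inconclusive means no rule stated though some were filed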;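 further: 0% = median of neutral control wells and 100% = median of positive control wells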
# NIH3T3 tox 2: NIH/3T3 (mouse) viability loss; NIH/3T3 viability, CellTiter-Glo ATP luminescence, 90 h; shares compounds with T cruzi growth-1; hit rate 56% among 5,600; inhibition, % at 24.9 µM;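 active means mean loss of cell viability signal at or above a set limit, and enough replicates individually reaching it; inconclusive means meets only the mean limit or only the replicate share; inactive means meets neither condition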;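 further: 0% = median of neutral control wells and 100% = median of positive control wells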
# Starred values were filed as active, the others as inactive; ? = inconclusive; . = no result given.
SMILES,Pf Dd2 growth,T cruzi growth-1,C diff growth,T cruzi growth-2,T cruzi growth-3,3T3 cytotox,NIH3T3 tox 2
N#C[C@H]1[C@@H](c2ccccc2)[C@H](CO)N1C(=O)c1cc(Cl)cc(Cl)c1,23,?,11,?,-15,-1,-5
COc1cccc(C(=O)Nc2ccc3c(c2)OC[C@H](C)N(CCc2ccccc2)C[C@H](C)[C@H](OC)CN(C)C3=O)c1,-61,36,.,.,.,.,.
C[C@H]1CN([C@@H](C)CO)C(=O)Cc2cc(NC(=O)Cc3cn(C)c4ccccc34)ccc2O[C@H]1CN(C)Cc1ccc(C(F)(F)F)cc1,-79,90,2,.,.,.,.
COCC#Cc1cnc2c(c1)C(=O)N([C@@H](C)CO)C[C@H](C)[C@@H](CN(C)Cc1ccccc1F)O2,-54,-4,-1,.,.,.,.
COc1ccc(NC(=O)N(C)C[C@H]2OCCCC[C@@H](C)Oc3ccc(NC(=O)c4ccccc4)cc3C(=O)N([C@@H](C)CO)C[C@H]2C)cc1,-62,91,0,.,.,.,.
O=C(Cc1ccccn1)NCC[C@@H]1CC[C@@H](NC(=O)CN2CCOCC2)[C@@H](CO)O1,-2,.,0,.,.,.,.
COc1ccc(NC(=O)N(C)C[C@H]2OCc3ccccc3-c3c(n(C)c4ccccc34)C(=O)N([C@H](C)CO)C[C@H]2C)c(OC)c1,-66,9,-12,.,.,.,.
C[C@H]1CN([C@@H](C)CO)C(=O)c2cc(C3=CCCC3)cnc2O[C@@H]1CN(C)C(=O)Nc1ccc(F)cc1,-74,.,-13,.,.,.,.
COc1ccc(C#Cc2ccc3c(c2)[C@H]2[C@H](CCN2C(C)=O)[C@H](CO)N3)cc1,-13,54,-14,.,.,.,.
O=C(NCc1ccncn1)[C@H]1[C@H](CO)[C@H]2Cn3c(ccc(-c4ccc(F)cc4)c3=O)[C@H]2N1CC1CC1,.,37,2,.,.,.,.
C[C@@H]1CN([C@@H](C)CO)C(=O)Cc2cc(NC(=O)CCCCCC(=O)Nc3ccccc3N)ccc2O[C@H]1CN(C)Cc1ccc2c(c1)OCO2,-41,.,-7,.,.,.,.
Cc1ccc(S(=O)(=O)N(C)C[C@@H]2Oc3ccc(N(C)C)cc3CC(=O)N([C@@H](C)CO)C[C@H]2C)cc1,-14,.,-1,.,.,.,.
CC(C)C#Cc1ccc([C@H]2[C@@H](CO)N(C(=O)C3CC3)[C@H]2C#N)cc1,19,-25,8,.,.,.,.
O=C(C[C@H]1CC[C@@H]2[C@H](COC[C@H](O)CN2Cc2cc(F)ccc2F)O1)N[C@@H]1CCN(Cc2ccccc2)C1,-77,130*,1,67,8,-18,-5
O=C(CN1CCOCC1)N1CC[C@@H]2[C@H]1c1cc(-c3ccc(F)cc3)ccc1N[C@@H]2CO,42,76,-10,.,.,.,.
C[C@H](CO)N1C[C@H](C)[C@@H](CN(C)S(=O)(=O)c2cn(C)cn2)Oc2cc(C#Cc3ccc(F)cc3)ccc2S1(=O)=O,-58,107*,2,96*,80,18,25*
CCC(=O)N1C[C@H](C)[C@@H](OC)CN(C)C(=O)c2ccc(NC(=O)c3ccccc3)cc2OC[C@@H]1C,-10,108*,.,8,-2,18,6
COc1ccc(NC(=O)Nc2ccc3c(c2)C(=O)N([C@@H](C)CO)C[C@@H](C)[C@H](CN(C)S(=O)(=O)c2ccc(F)cc2)OCCCC[C@@H](C)O3)cc1,-45,?,2,109*,44,-25,11
C[C@H](CO)N1C[C@H](C)[C@H](CN(C)Cc2ccccn2)Oc2ncc(C#CCC3CCCC3)cc2C1=O,-5,65,-11,.,.,.,.
C[C@H](CO)N1C[C@H](C)[C@H](CN(C)Cc2ccccc2)OCCCC[C@H](C)Oc2ccc(NS(=O)(=O)c3ccc(Cl)cc3)cc2C1=O,-27,107*,6,?,?,?,104*
O=C(C[C@H]1CC[C@H]2[C@@H](COC[C@H](O)CN2C(=O)c2ccncc2)O1)NC1CCC1,4,79,7,.,.,.,.
C[C@H](CO)N1C[C@H](C)[C@H](CN(C)CC2CC2)Oc2ccc(NS(=O)(=O)c3ccc(Cl)cc3)cc2C1=O,-5,-2,-3,.,.,.,.
C[C@@H]1CN([C@@H](C)CO)C(=O)c2c(c3ccccc3n2C)-c2ccccc2CO[C@H]1CN(C)S(=O)(=O)c1ccc(Cl)cc1,-75,78,.,.,.,.,.
C[C@@H]1CN([C@H](C)CO)C(=O)Cc2cc(NC(=O)C3CC3)ccc2O[C@H]1CN(C)Cc1ccc(C(F)(F)F)cc1,-1,72,0,.,.,.,.
O=C(C[C@@H]1CC[C@H]2[C@@H](COC[C@H](O)CN2C(=O)Cc2ccccc2)O1)NC1Cc2ccccc2C1,-5,31,36,.,.,.,.
SMILES,Pf Dd2 growth,T cruzi growth-1,C diff growth,T cruzi growth-2,T cruzi growth-3,3T3 cytotox,NIH3T3 tox 2
Cc1ccc(-c2ccc([C@H]3[C@@H](CO)N4CCCCN(C(=O)Nc5cccc(F)c5)C[C@@H]34)cc2)cc1,21,94,16,.,.,.,.
C[C@H](CO)N1C[C@H](C)[C@H](CN(C)Cc2ccc(C(F)(F)F)cc2)Oc2c(NC(=O)c3nc4ccccc4s3)cccc2C1=O,-87*,97*,.,100*,98*,15,93*
C[C@H]1CN([C@@H](C)CO)C(=O)c2cc(NC(=O)C3CCCCC3)ccc2O[C@H]1CN(C)Cc1ccc(C(F)(F)F)cc1,-5,15,8,.,.,.,.
C[C@H](CO)N1C[C@H](C)[C@H](CN(C)C(=O)Nc2cccc3ccccc23)OCCCC[C@H](C)Oc2ccc(NC(=O)c3ccccc3)cc2C1=O,-46,71,-4,.,.,.,.
C[C@H]1CN([C@@H](C)CO)C(=O)c2c(c3ccccc3n2C)-c2ccccc2CO[C@H]1CN(C)Cc1cccnc1,13,?,-3,88,27,37*,63*
O=C(C[C@@H]1CC[C@@H]2[C@H](COC[C@@H](O)CN2Cc2cccc(Cl)c2)O1)NCC1CCCCC1,.,125*,-2,?,30,7,3
CCc1cnc(N2[C@H](C#N)[C@@H](c3ccc(C#Cc4ccccc4F)cc3)[C@H]2CO)s1,-26,111*,1,103*,101*,11,28*
O=C(C[C@H]1CC[C@H]2[C@@H](COC[C@@H](O)CN2C(=O)Nc2ccccc2)O1)NC1Cc2ccccc2C1,-12,0,.,.,.,.,.
COc1ccc(CN(C)C[C@@H]2Oc3c(NC(=O)NC4CCCCC4)cccc3C(=O)N([C@@H](C)CO)C[C@@H]2C)cc1,10,-1,-6,.,.,.,.
C[C@@H]1CN([C@H](C)CO)C(=O)c2cccc(NC(=O)Nc3ccc4c(c3)OCO4)c2O[C@H]1CN(C)S(C)(=O)=O,-10,51,0,.,.,.,.
